Test systems include NCI-H23 lung; NCI-H226 lung; NCI-H322M lung; NCI-H460 lung; HOP-92 NSCLC; NCI-H522 lung; A549/ATCC NSCLC; 786-0 renal; COLO 205 colon; DU-145 prostate; K-562 leukemia; MALME-3M melanoma; MDA-MB-231 breast; RXF 393 renal; SF-268 CNS; SF-295 CNS; SF-539 CNS; UACC-257 melanoma; M14 melanoma; HOP-62 NSCLC.
Holding throughout (assay): NCI-60 one-dose screen, 48 h (100 = growth as untreated, 0 = no growth, -100 = all killed)
What all share (conditions): 10 µM unless noted

About 83,000 compounds went through this panel and 20% of them were active in at least one assay; those are over-represented in the sample as a whole.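 Negative percent growth values reflect cell death: -40 means 40% of the cells present at the start died, and -100 means all died.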 Values without a mark were called inactive. Active and inactive are the calls of the source. How the source made its calls: active means growth percent below 10; inactive means the rest.

Regarding `COc1cc(/C=C/C(=O)c2ccc(-n3cc(CN4CCN(c5cc6c(cc5F)c(=O)c(C(=O)O)cn6C5CC5)CC4)nn3)cc2)cc(OC)c1OC`, the growth in the assay with NCI-H23 lung is 77.6%; in the assay with NCI-H226 lung, 74.8%; in the assay with NCI-H322M lung, 88.8%; in the assay on NCI-H460 lung, 85.9%; in the assay on HOP-92 NSCLC it was 88%; in the assay on NCI-H522 lung, 88%. The growth with A549/ATCC NSCLC is 90.5%; in the assay on 786-0 renal, 72.2%; in the assay with COLO 205 colon, 112%; in the assay with DU-145 prostate it was 92.3%; with K-562 leukemia, 60.7%; in the assay with MALME-3M melanoma it was 87.7%. Further, the growth in the assay with MDA-MB-231 breast is 66.4%; in the assay with RXF 393 renal, 55.7%; with SF-268 CNS, 77.2%; with SF-295 CNS, 81.9%; in the assay on SF-539 CNS, 82.5%; in the assay with UACC-257 melanoma it was 90.1%. Besides, in the assay with M14 melanoma, the growth was 88.1%.

On to `COc1ccc(-c2csc(NC(=O)CSc3nc(C)cc(=O)[nH]3)n2)cc1`, for which the growth in the assay with NCI-H23 lung was 91.1%; in the assay with NCI-H226 lung it was 111%; with NCI-H322M lung it was 106%; in the assay on NCI-H460 lung, 107%; in the assay on HOP-92 NSCLC it was 95.5%; in the assay with NCI-H522 lung, 86.7%. Further, the growth in the assay with A549/ATCC NSCLC was 104%; with 786-0 renal, 102%; in the assay with COLO 205 colon it was 116%; in the assay on DU-145 prostate, 106%; with K-562 leukemia, 104%; in the assay on MALME-3M melanoma it was 110%. Further, the growth in the assay on MDA-MB-231 breast was 91.7%; in the assay on RXF 393 renal, 128%; with SF-268 CNS, 96.4%; with SF-295 CNS it was 99.3%; with SF-539 CNS, 101%; in the assay with UACC-257 melanoma it was 101%. Moreover, the growth in the assay on M14 melanoma is 107%.

As to `Cc1ccc(S(=O)(=O)N(CCC(=O)O)c2ccccc2)cc1`, the growth in the assay on NCI-H23 lung was 112%; in the assay on NCI-H226 lung it was 109%; in the assay with NCI-H322M lung, 122%; with HOP-62 NSCLC it was 96.2%; in the assay with NCI-H460 lung, 112%; with HOP-92 NSCLC, 102%. Besides, the growth with NCI-H522 lung is 109%; in the assay on A549/ATCC NSCLC, 104%; in the assay on 786-0 renal, 94.3%; in the assay on COLO 205 colon, 132%; in the assay with DU-145 prostate, 111%; in the assay on K-562 leukemia, 93.4%. Further, the growth in the assay on MALME-3M melanoma was 142%; with MDA-MB-231 breast, 114%; in the assay on RXF 393 renal, 152%; in the assay on SF-268 CNS, 102%; in the assay with SF-295 CNS, 111%; in the assay on SF-539 CNS it was 99.1%. For the same compound, the values for the growth with UACC-257 melanoma and with M14 melanoma were 102% and 107%, respectively.

Regarding `Fc1ccc(/C=C/c2cc(/C=C/c3ccc(F)cc3)n(-c3cc(F)cc(F)c3)n2)cc1`, the growth is 98.3% with NCI-H23 lung; 109% in the assay on NCI-H226 lung; 86.5% in the assay on NCI-H322M lung; 107% in the assay on NCI-H460 lung; 83% in the assay on HOP-92 NSCLC; 61.7% in the assay with NCI-H522 lung. Also, the growth in the assay on A549/ATCC NSCLC was 90.8%; in the assay on 786-0 renal it was 77.4%; with COLO 205 colon, 119%; in the assay with DU-145 prostate, 99.9%; in the assay with K-562 leukemia, 66.4%; in the assay with MALME-3M melanoma, 98.1%. In addition, the growth is 101% with MDA-MB-231 breast; 112% in the assay on RXF 393 renal; 102% in the assay on SF-268 CNS; 93.5% in the assay on SF-295 CNS; 103% in the assay with SF-539 CNS; 106% in the assay on UACC-257 melanoma. Besides, in the assay on M14 melanoma, the growth is 87.7%.

For `COc1cc(OCc2cccc(-c3ccccc3)c2C)cc(OC)c1CN1CCCCC1C(=O)NCCOCCOCCN` (stereo not drawn), the growth in the assay on NCI-H23 lung is 86.8%; in the assay with NCI-H226 lung, 86.4%; in the assay on NCI-H322M lung it was 89.6%; with NCI-H460 lung it was 41.8%; in the assay on HOP-92 NSCLC it was 46.4%; in the assay with NCI-H522 lung, 93.3%. The growth in the assay on A549/ATCC NSCLC is 70.6%; in the assay with 786-0 renal, 90.8%; in the assay with COLO 205 colon, 20%; in the assay on DU-145 prostate, 65.7%; in the assay with K-562 leukemia, -19.8% (active); in the assay with MALME-3M melanoma, 54.1%. Besides, the growth with MDA-MB-231 breast is 57.5%; with RXF 393 renal it was 59%; in the assay on SF-268 CNS, 87%; with SF-295 CNS it was 89.3%; with SF-539 CNS, 87.7%; in the assay with UACC-257 melanoma, 99.7%. The growth with M14 melanoma was -27.5% (active).

`NC(=O)[C@@H]1Cc2ccccc2CN1C(=O)c1ccc2c(c1)Cc1ccccc1-2`: the growth with NCI-H23 lung was 89.4%; in the assay with NCI-H226 lung it was 83.2%; in the assay on NCI-H322M lung it was 103%; with NCI-H460 lung, 91.5%; with HOP-92 NSCLC it was 92.9%; with NCI-H522 lung it was 66.9%. The growth was 64.9% in the assay with A549/ATCC NSCLC; 97.8% in the assay with 786-0 renal; 105% in the assay with COLO 205 colon; 86% in the assay with DU-145 prostate; 58.9% in the assay on K-562 leukemia; 87.3% in the assay with MALME-3M melanoma. Further, the growth in the assay on MDA-MB-231 breast is 98.4%; in the assay on RXF 393 renal, 91.9%; in the assay with SF-268 CNS, 87.3%; in the assay on SF-295 CNS, 79.8%; in the assay with SF-539 CNS, 97.6%; with UACC-257 melanoma it was 94.9%. Further, the growth with M14 melanoma was 87.4%.

On to `Cc1ccc(NC(=O)c2ccc(Nc3ncnc4c3cnn4-c3cccc(F)c3)cc2)cc1`, for which the growth was 99.6% with NCI-H23 lung; 96.5% with NCI-H226 lung; 103% in the assay with NCI-H322M lung; 102% with NCI-H460 lung; 102% in the assay with HOP-92 NSCLC; 96% in the assay on NCI-H522 lung. Further, the growth with A549/ATCC NSCLC was 99.9%; in the assay with 786-0 renal it was 95.8%; in the assay on COLO 205 colon, 109%; in the assay with DU-145 prostate, 104%; with K-562 leukemia, 96.3%; with MALME-3M melanoma it was 101%. Also, the growth with MDA-MB-231 breast was 95.2%; in the assay on RXF 393 renal, 92.5%; with SF-268 CNS it was 97.2%; with SF-295 CNS, 103%; in the assay with SF-539 CNS, 101%; in the assay with UACC-257 melanoma it was 98%. Also, in the assay with M14 melanoma, the growth was 99%.

As for `Cc1ccc(C2=Nc3c(N)nc(N)nc3NC(c3cccc(Nc4ccnc5cc(C(F)(F)F)ccc45)c3)C2)cc1` (stereo not drawn), the growth was 39.4% with NCI-H23 lung; 80.7% in the assay with NCI-H226 lung; 54.8% in the assay with NCI-H322M lung; 11.7% in the assay on NCI-H460 lung; 28.3% in the assay with HOP-92 NSCLC; 11.9% in the assay with NCI-H522 lung. Further, the growth in the assay on A549/ATCC NSCLC was 30.1%; with 786-0 renal, 20.9%; in the assay on COLO 205 colon it was 7.09% (active); in the assay on DU-145 prostate, 46.6%; in the assay with K-562 leukemia, 8.46% (active); in the assay with MALME-3M melanoma, 39.1%. Further, the growth with MDA-MB-231 breast is 34.8%; in the assay with RXF 393 renal, 23.6%; in the assay with SF-268 CNS, 29.7%; with SF-295 CNS, 15.8%; with SF-539 CNS, 40.3%; in the assay on UACC-257 melanoma, 62.3%. Further, the growth with M14 melanoma was 11.1%.
